Bioassay records as filed in PubChem.
In the library only some 0.84% were active in any assay of this set; here they are far more common.
SRC1 TRFRET art: TR-FRET detection interference compounds, primary screen, artefact control for PPARgamma SRC-1 recruitment agonists, biochemical, TR-FRET emission ratio. TR-FRET detection artefact counter-screen; hits give high values. TR-FRET ratio at 8 µM. actives 0.34% (n = 99,000); in the data active means TR-FRET ratio above about 2300
SRC2 TRFRET art: TR-FRET signal artefacts, primary screen, artefact control for PPARgamma SRC-2 agonist project, biochemical. TR-FRET artefact counter-screen; hits give high values. actives 0.4% (n = 200,000). TR-FRET ratio at 8 µM
PPARg SRC-3 ag: PPARgamma agonists recruiting SRC-3 coactivator, primary screen, biochemical. Peroxisome proliferator-activated receptor gamma (Homo sapiens), P37231. biochemical PPARgamma/SRC-3 coactivator recruitment assay. activation, % at 8 µM. actives 0.26% (n = 200,000); in the data active means activation above about 23%
Target sequence (P37231 whole entry, looked up): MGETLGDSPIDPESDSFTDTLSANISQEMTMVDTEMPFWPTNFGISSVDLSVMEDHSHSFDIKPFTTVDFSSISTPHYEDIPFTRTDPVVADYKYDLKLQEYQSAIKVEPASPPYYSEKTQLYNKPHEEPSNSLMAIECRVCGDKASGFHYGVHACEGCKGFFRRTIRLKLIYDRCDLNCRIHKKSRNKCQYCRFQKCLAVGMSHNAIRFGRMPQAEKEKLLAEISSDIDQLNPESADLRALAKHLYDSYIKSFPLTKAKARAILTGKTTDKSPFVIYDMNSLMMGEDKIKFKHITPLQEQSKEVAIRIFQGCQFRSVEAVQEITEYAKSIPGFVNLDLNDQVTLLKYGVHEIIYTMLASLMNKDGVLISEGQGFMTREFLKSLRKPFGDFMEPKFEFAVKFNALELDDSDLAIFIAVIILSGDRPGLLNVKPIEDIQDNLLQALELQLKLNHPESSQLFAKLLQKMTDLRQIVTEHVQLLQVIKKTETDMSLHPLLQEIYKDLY
PPARg SRC-1 ag: PPARgamma agonists recruiting SRC-1 coactivator, primary screen, biochemical; Peroxisome proliferator-activated receptor gamma (Homo sapiens), P37231; PPARgamma-SRC-1 coactivator recruitment biochemical assay; activation, % at 8 µM; actives 0.41% (n = 200,000); AID 631, 2007; in the data active means activation above about 19%
PPARg SRC-2 ag: agonists of PPARg-SRC-2 recruitment, primary screen, biochemical, HTS; PPARgamma LBD-SRC-2 recruitment; activation, % at 8 µM; Peroxisome proliferator-activated receptor gamma (Homo sapiens), P37231; actives 0.34% (n = 200,000); AID 1032, 2008; in the data active means activation above about 22%
SRC3 TRFRET art: TR-FRET detection interference compounds, artefact control for PPARgamma SRC-3 recruitment agonists, biochemical, TR-FRET ratio. actives 0.39% (n = 99,000). TR-FRET ratio at 8 µM. TR-FRET artefact counter-screen, PPARgamma/SRC-3 format; hits give high values
Hits are given with their value; . = inactive; / = no result shown. Unless noted, no stated cut-off is given here; in the data, active means TR-FRET ratio above about 2000; inactive means the rest.

SMILES | SRC1 TRFRET art | SRC2 TRFRET art | PPARg SRC-3 ag | PPARg SRC-1 ag | PPARg SRC-2 ag | SRC3 TRFRET art
Cc1ccccc1-n1c(-c2ccco2)n[nH]c1=S | . | . | . | . | 26.5 | .
Cc1cccc(CSc2nc3c(c(-c4cccs4)c2C#N)CN(C)CC3)c1 | . | . | . | . | . | .
CCNC(=O)CC1C(=O)N(c2ccc(C)cc2)C(=O)N1CCc1sccc1C (configuration not stated) | . | . | . | . | . | .
COC(=O)c1c(NC(=O)Cn2cnc([N+](=O)[O-])n2)sc2c1CCC(C)C2 (configuration not stated) | . | . | . | . | . | .
O=C(Cn1cnc2c(nnn2Cc2ccccc2F)c1=O)N1CCN(c2ccccc2)CC1 | / | . | . | . | . | /
c1coc(-c2nnc3sc(Cc4cccs4)nn23)c1 | / | . | . | . | . | /
CCOC(=O)c1ccc(NC2=CC(=O)CC(c3ccco3)C2)cc1 (configuration not stated) | . | 2006 | . | . | . | .
c1ccc(-c2oc3ncnc(NCCCN4CCOCC4)c3c2-c2ccccc2)cc1 | / | . | . | 24 | . | /
Cc1cccc(NC(=O)C2CCN(S(=O)(=O)c3c(C)[nH]c(=O)[nH]c3=O)CC2)c1 | . | 1997 | . | . | . | .
Cc1nc(SCC(=O)c2ccc(Cl)s2)c2oc3ccccc3c2n1 | / | . | . | 19 | . | /
N#Cc1c(N)nc(SCC(=O)NCc2ccc3c(c2)OCO3)c(C#N)c1-c1cccs1 | / | . | . | . | . | /
Cc1ccsc1/C=N/NC(=O)Cn1cnc2ccccc21 | . | . | . | . | . | .
COc1ccc(-c2oc3ncnc(NCCCN4CCOCC4)c3c2-c2ccc(OC)cc2)cc1 | / | . | . | . | . | /
CCCCOC(=O)CSc1nc(N)c(C#N)c(-c2ccc(OCC)cc2)c1C#N | / | . | . | 56.4 | . | /
CCN(CC)c1ccc(/C=c2\sc3nc4ccccc4n3c2=O)c(O)c1 | 5472 | 3056 | . | . | . | 4506
Cc1ccc(S(=O)(=O)N2CCCC(C(=O)N(Cc3cccs3)C3CC3)C2)cc1 (configuration not stated) | . | 2180 | . | . | . | .
O=C(NCCCN1CCCC1=O)c1ccc2c(c1)ncn2C1CCCCC1 | . | . | . | . | 22 | .
NC1=Nc2cccc3cccc1c23 | . | . | . | . | . | .
Cn1c(N=NC(=O)c2ccccc2)c(O)c2ccccc21 | . | . | . | . | . | .
O=C(Cc1cccs1)Nc1ccc(-c2nnc(-c3ccco3)o2)cc1 | . | . | . | . | . | .
CCN(CC)c1ccc(C=Nc2ccccc2)c(O)c1 | / | . | . | . | . | /
COc1cccc(-c2nc(-c3ccc(NC(=O)Cc4ccccc4OC)cc3)no2)c1 | / | 1985 | . | . | . | /
Cc1ccc(-c2[nH]c3ccccc3c2SCCNC(=O)c2ccc(S(=O)(=O)N3CCOCC3)cc2)cc1 | 3343 | 2560 | . | . | . | 2709
Cc1cc2ccccc2n1CCNC(=O)c1ccccc1 | / | . | . | . | . | /
Cc1ccccc1NC(=O)C1Cc2ccccc2CN1C(=O)OCc1ccccc1 (configuration not stated) | . | . | . | . | . | .
SMILES | SRC1 TRFRET art | SRC2 TRFRET art | PPARg SRC-3 ag | PPARg SRC-1 ag | PPARg SRC-2 ag | SRC3 TRFRET art
CC(C)NC(=O)COC(=O)c1cccc(NS(=O)(=O)/C=C/c2ccccc2)c1 | . | . | . | . | 22 | .
CCOC(=O)c1c(NC(=S)Nc2ccc(Cl)cc2)sc(C)c1C | / | . | . | . | . | /
C=CCn1c(SCc2ccc(C(=O)OC)cc2)nnc1-c1sc(N)nc1C | . | 1972 | . | . | . | .
O=C(COC(=O)C1(c2ccccc2F)CCCC1)NCc1cccs1 | . | . | . | . | . | .
Cn1c(Sc2ccc(Br)cc2)c(C=O)c2ccccc21 | / | . | . | . | . | /
COc1ccccc1CNC(=O)CSc1nc(N)c(C#N)c(-c2cccs2)c1C#N | / | . | 29.5 | . | . | /
Cc1nc(SCC(=O)Nc2ccc(F)cc2)c2oc3ccccc3c2n1 | / | . | . | 30 | . | /
CCc1ccc(S(=O)(=O)NCCc2cn3cccc(C)c3n2)s1 | . | . | . | . | . | .
CCOC(=O)c1sc(=S)n(-c2ccccc2)c1SC | / | . | . | . | . | /
O=C(O)c1ccc(NC2CC(=O)N(Cc3ccccc3)C2=O)cc1 (configuration not stated) | . | . | . | . | . | .
COc1ccc(C2NC(c3ccc(OC)cc3)C(c3ccccc3)C(=O)C2c2ccccc2)cc1 (configuration not stated) | . | . | . | . | . | .
CCOC(=O)C1C(=O)C=C(c2ccc(C)cc2)CC1c1ccccc1 (configuration not stated) | . | 2001 | . | . | . | .
Nc1nc(-c2ccccc2)nc2sc3c(c12)CCCC3 | . | . | . | . | . | .
CCN(CC)c1ccc(NC(=O)c2ccccc2F)cc1S(=O)(=O)Nc1ccccc1OC | . | . | . | . | . | 2056
Cc1cccn2c(=O)c3cc(C(=O)NCC4CCCO4)c(=N)n(Cc4cccnc4)c3nc12 (configuration not stated) | 2542 | . | . | . | . | .
Cc1cc(C(=O)CSc2nn3c(=O)c(C(C)(C)C)nnc3s2)c(C)n1-c1ccc(F)cc1 | / | 2070 | . | . | . | /
CC1(C)Cc2c(sc(NC(=O)C3CC(Cl)=CCC3C(=O)O)c2C#N)CO1 (configuration not stated) | . | . | . | . | . | .
COc1ccc(Br)cc1C(=O)N/N=C/c1ccc([N+](=O)[O-])cc1 | 2467 | . | . | 30 | . | .
CC(=O)Nc1ccc(S(=O)(=O)NC2(C(F)(F)F)C(=O)Nc3c2c(=O)[nH]c(=O)n3Cc2cccnc2)cc1 (configuration not stated) | . | . | . | . | . | .
CSc1nc(SCC(=O)NCc2ccco2)c2c3c(sc2n1)COC(C)(C)C3 | . | . | . | . | . | .
CCc1nc(SCC(=O)Nc2ccc3c(c2)OCCO3)c2oc3ccccc3c2n1 | / | . | . | 66.7 | . | /
COc1ccc(OCC(=O)Nc2cccc3cccnc23)cc1 | 2429 | . | . | . | . | .
Cc1cc(C)nc(SCc2nnc(SCC(=O)N3CCCc4ccccc43)o2)n1 | / | . | . | . | . | /
Cc1ccc2nc(-c3ccc(SCC(=O)N4CCc5ccccc54)nc3)[nH]c2c1 | . | . | . | . | . | 2738
CN(C)S(=O)(=O)c1ccc(N2CCCC2)c(C(=O)Nc2nc3c(ccc4ccccc43)s2)c1 | . | 2069 | . | . | . | 2179
